Assay results: PubChem BioAssay
Active and inactive are the calls of the source. Unless noted, no rule for the calls is given here.

Key:
[1] = A549 cell viability effects, profiling panel, calcein-AM fluorescence, 48 h, basal (AID 1162); details: higher = more signal; also: test concentration not given here
[2] = adipocyte viability effects, profiling panel, cell-based, 3T3-L1 adipocytes, calcein-AM fluorescence, 48 h, basal (AID 1163); details: 3T3-L1 adipocytes viability, higher = more signal; also: test concentration not given here
[3] = HepG2 cell viability effects, profiling panel, calcein-AM fluorescence, 48 h, basal (AID 1164); details: higher = more signal; also: test concentration not given here
[4] = MM1S cell viability effects, profiling panel, calcein-AM fluorescence, 48 h, basal (AID 1165); details: higher = more signal;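 also: viability of MM1S multiple myeloma cells under basal unstimulated conditions; test concentration not given here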
[5] = basal RPMI8226 viability, no added stimulus, profiling panel, cell-based, calcein-AM fluorescence, 48 h, PK04 Diversity Set (AID 1166); details: RPMI8226 myeloma viability, higher = more signal;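 also: cells grown under basal conditions without added stimulus; test concentration not given here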
[6] = basal HepG2 mitochondrial membrane potential changes, profiling panel, cell-based, JC-1 fluorescence, 24 h, 100 nL compound (AID 1167); details: higher = more signal; also: test concentration not given here
[7] = basal 3T3-L1 adipocyte mitochondrial potential changes, profiling panel, cell-based, JC-1 fluorescence, 3T3-L1 adipocytes, 24 h, 100 nL compound (AID 1168); details: JC-1 mitochondrial fluorescence, higher = more signal, called active from +8 up or from −8 down; also: test concentration not given here
[8] = basal RPMI8226 mitochondrial membrane potential changes, profiling panel, cell-based, JC-1 fluorescence, 24 h, 100 nL compound (AID 1169); details: RPMI8226 myeloma, JC-1 mitochondrial potential fluorescence, higher = more signal; also: test concentration not given here
[9] = basal MM1S mitochondrial membrane potential changes, profiling panel, cell-based, JC-1 fluorescence, 24 h, 100 nL compound (AID 1170); details: higher = more signal; also: test concentration not given here
[10] = A549 lung cancer cell viability effects, profiling panel, resazurin fluorescence, 24 h, PK04 Diversity Set (AID 1171); details: higher = more signal, called active from +8 up or from −8 down; also: test concentration not given here
[11] = HepG2 liver cancer cell viability effects, profiling panel, resazurin fluorescence, 24 h, PK04 Diversity Set (AID 1172); details: higher = more signal; also: test concentration not given here
[12] = basal S. cerevisiae growth modulation, no modifier, primary screen, OD600, strain BY4716, 24 h, basal condition (AID 1173); details: OD600, 24 h, higher = more signal, called active from +8 up or from −8 down
[13] = MM1S myeloma cell viability, profiling panel, resazurin fluorescence, basal, 24 h, PK04 Diversity Set (AID 1174); details: higher = more signal, called active from +8 up or from −8 down;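 also: MM1S multiple myeloma cell line; test concentration not given here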
[14] = molecular target: Dihydroorotate dehydrogenase (quinone), mitochondrial (Plasmodium falciparum (isolate 3D7)) (UniProt Q08210); assay: PfDHODH enzyme inhibitors, primary screen, biochemical, C-terminal His tag, absorbance 600 nm (AID 1175); details: DCIP absorbance 600 nm, higher = more signal, called active from +8 up or from −8 down;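 also: recombinant parasite enzyme with a five histidine tag at its C terminus; test concentration not given here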
Chain of Dihydroorotate dehydrogenase (quinone), mitochondrial (Plasmodium falciparum (isolate 3D7)) (Q08210 whole entry, looked up): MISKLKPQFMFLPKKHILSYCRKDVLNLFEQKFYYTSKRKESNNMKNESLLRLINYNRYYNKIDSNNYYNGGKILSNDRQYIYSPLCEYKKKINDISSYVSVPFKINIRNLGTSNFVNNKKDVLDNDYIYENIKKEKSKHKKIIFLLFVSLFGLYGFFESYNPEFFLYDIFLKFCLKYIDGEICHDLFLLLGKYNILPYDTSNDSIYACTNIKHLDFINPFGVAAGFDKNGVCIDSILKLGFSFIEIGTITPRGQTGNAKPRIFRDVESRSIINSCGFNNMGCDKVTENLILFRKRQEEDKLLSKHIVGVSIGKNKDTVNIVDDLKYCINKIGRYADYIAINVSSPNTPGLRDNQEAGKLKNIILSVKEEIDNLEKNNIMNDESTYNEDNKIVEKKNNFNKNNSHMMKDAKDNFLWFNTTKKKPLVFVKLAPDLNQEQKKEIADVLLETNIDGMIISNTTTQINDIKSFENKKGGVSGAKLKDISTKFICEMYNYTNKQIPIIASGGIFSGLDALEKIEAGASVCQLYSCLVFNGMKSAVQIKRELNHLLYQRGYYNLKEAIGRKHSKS

[15] = P. aeruginosa biofilm formation inhibitors, primary screen, strain PAO1, LB-PBS medium, absorbance 600 nm (AID 1176); also: test concentration not given here; details: P. aeruginosa PAO1 growth/biofilm, A600, 12 h; higher = more signal
[16] = S. cerevisiae RM11-1a growth modifiers, primary screen, strain RM11-1a, OD600, basal, 24 h (AID 1177); details: OD600, 24 h, higher = more signal, called active from +8 up or from −8 down;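 also: cultures grown under basal conditions with no added stressor; test concentration not given here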
[17] = E. coli acrAB mutant growth effects, primary screen, E. coli filamentation inducers, strain DRC39, OD650, 24 h (AID 1178); details: higher = more signal, called active from +8 up or from −8 down;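 also: growth measured as culture turbidity by optical density at 650 nm; test concentration not given here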
[18] = E. coli acrAB mutant growth effects, primary screen, E. coli filamentation inducers, strain DRC39, OD650, 48 h (AID 1179);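 also: screen aims at cell division blockers that make cells filament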; details: E. coli DRC39 delta-acrAB growth, higher = more signal, called active from +8 up or from −8 down
[19] = RPMI8226 myeloma cell viability, profiling panel, resazurin fluorescence, basal, 24 h, PK04 Diversity Set (AID 1180); details: higher = more signal;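 also: RPMI8826 multiple myeloma cell line at 5000 cells per well; test concentration not given here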
[20] = molecular target: E3 ubiquitin-protein ligase XIAP (Homo sapiens) (UniProt P98170); assay: XIAP binders, primary screen, biophysical, small-molecule microarray, fluorescence 635 nm (AID 1181); details: small-molecule microarray binding, higher = more signal;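 also: score merges 667 nm emission and signal to noise over triplicate slides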
Chain of E3 ubiquitin-protein ligase XIAP (Homo sapiens) (P98170 whole entry, looked up): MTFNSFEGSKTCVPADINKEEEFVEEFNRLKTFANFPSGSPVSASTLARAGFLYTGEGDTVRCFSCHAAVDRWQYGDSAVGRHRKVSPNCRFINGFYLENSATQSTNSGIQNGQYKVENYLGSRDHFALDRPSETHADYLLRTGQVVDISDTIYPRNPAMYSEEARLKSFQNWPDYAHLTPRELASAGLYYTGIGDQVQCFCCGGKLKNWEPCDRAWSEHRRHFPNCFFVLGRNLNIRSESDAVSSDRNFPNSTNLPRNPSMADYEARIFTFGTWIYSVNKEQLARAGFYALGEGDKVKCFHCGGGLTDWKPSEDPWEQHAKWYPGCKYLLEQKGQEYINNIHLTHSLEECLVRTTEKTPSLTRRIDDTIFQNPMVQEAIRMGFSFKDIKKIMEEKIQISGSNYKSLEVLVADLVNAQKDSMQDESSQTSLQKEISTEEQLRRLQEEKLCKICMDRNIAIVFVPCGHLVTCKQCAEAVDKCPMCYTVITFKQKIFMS

Row | SMILES | z-score [1] | z-score [2] | z-score [3] | z-score [4] | z-score [5] | z-score [6] | z-score [7] | z-score [8] | z-score [9] | z-score [10] | z-score [11] | z-score [12] | z-score [13] | composite z-score [14] | z-score [15] | z-score [16] | z-score [17] | z-score [18] | z-score [19] | composite z-score [20]
1 | C#CCN([C@@H](Cc1ccc(O)cc1)C(=O)OC)[C@@H](/C=C/C1CC1)[C@H](O)Cc1ccccc1 | -3.21 | -0.0073 | -3.12 | -3.28 | -4.06 | -3.58 | -0.0474 (inactive) | -1.2 | -1.58 | -0.2 (inactive) | -1.12 | -2.71 (inactive) | -0.758 (inactive) | -0.228 (inactive) | -0.672 (inactive) | -0.136 (inactive) | -0.933 (inactive) | -0.737 (inactive) | -0.61 | 0.798
2 | COC(=O)[C@@]1(Cc2ccc(OC)cc2)[C@H]2c3cc(C(=O)N(C)C)n(C[C@H](O)CO)c3C[C@H]2CN1C(=O)c1ccccc1 | -0.93 | -0.503 | -0.285 | -1.99 | -1.79 | 0.906 | -0.871 (inactive) | -0.847 | -1.03 | -0.816 (inactive) | -1.17 | 1.02 (inactive) | -2.31 (inactive) | -0.791 (inactive) | 2.01 (inactive) | 0.166 (inactive) | -1.46 (inactive) | -1.11 (inactive) | -1.95 | 0.441
3 | CN(C)C(=O)[C@@]1(CCS(=O)(=O)c2ccccc2)N=C(c2ccc(OCCCO)cc2)O[C@H]1c1ccccc1 | 0.0979 | 0.171 | 0.568 | -0.215 | -2.01 | -0.104 | -0.268 (inactive) | 0.331 | 0.0134 | -0.124 (inactive) | 0.29 | 0.26 (inactive) | -0.236 (inactive) | -0.431 (inactive) | -0.372 (inactive) | -0.0905 (inactive) | -1.47 (inactive) | -0.732 (inactive) | -0.22 | -0.0866
4 | COc1ccc(CN(C2=CC[C@@]3(C(N)=O)C(=O)C(Cl)=C(Cl)C(=O)[C@@]3(C#N)C2)S(=O)(=O)c2ccc(Br)cc2)cc1 | 0.236 | 0.167 | 0.0144 | -3.34 | -1.66 | -2.16 | -0.689 (inactive) | -0.885 | -2.06 | -1.12 (inactive) | -0.275 | -1.2 (inactive) | -2.88 (inactive) | -4.12 (inactive) | 0.481 (inactive) | -0.96 (inactive) | 0.506 (inactive) | 0.575 (inactive) | -1.18 | 0.0937
5 | CC(C)C(=C=CC[C@H](O)c1ccc(OCCO)cc1)C[C@H](O)c1ccccn1 | 1.84 | -0.245 | 1.34 | -1.86 | -0.121 | 0.421 | -0.0235 (inactive) | -0.479 | -0.5 | 1.15 (inactive) | 0.748 | -1.7 (inactive) | 0.143 (inactive) | -0.575 (inactive) | 0.379 (inactive) | 0.673 (inactive) | 1.37 (inactive) | 0.879 (inactive) | 0.986 | 0.244
6 | O=C(NCC(F)(F)F)[C@@H]1c2ccccc2C(=O)N(Cc2cc(F)cc(C(F)(F)F)c2)[C@H]1c1ccc(CO)cc1 | 0.792 | 0.929 | -0.158 | 0.227 | -0.202 | 1.23 | 0.00233 (inactive) | -0.656 | -0.389 | 0.44 (inactive) | -0.16 | -0.359 (inactive) | 0.0875 (inactive) | 0.94 (inactive) | 0.221 (inactive) | 0.933 (inactive) | 0.647 (inactive) | -0.0858 (inactive) | 0.867 | -0.126
7 | COc1ccc(CCN2C(=O)[C@@]3(Cc4ccccc42)c2ccccc2C(=O)N(Cc2ccccc2OC)[C@H]3c2ccc(CO)cc2)cc1 | -0.391 | 0.677 | -0.264 | -1.98 | -0.996 | 0.0826 | 0.16 (inactive) | 0.718 | 0.464 | 0.271 (inactive) | -0.736 | -0.158 (inactive) | 0.289 (inactive) | -4.65 (inactive) | -0.0065 (inactive) | -1.16 (inactive) | 0.981 (inactive) | 0.339 (inactive) | 1.01 | -0.194
8 | C[C@@H]1ON(c2ccc(C(=O)OC(C)(C)C)cc2)[C@H](c2ccc(O)cc2)[C@H]1C(=O)N1C(=O)OC[C@H]1Cc1ccccc1 | -1.68 | 0.82 | -4.85 | -3.31 | -4.04 | -3.38 | -0.493 (inactive) | -0.877 | -2.81 | -1.31 (inactive) | -1.61 | 0.479 (inactive) | -1.04 (inactive) | 0.771 (inactive) | 0.212 (inactive) | 0.351 (inactive) | -0.682 (inactive) | -0.118 (inactive) | -0.687 | -0.13
9 | C=CCOC(=O)[C@H]1[C@@H]2C(=O)O[C@@H](c3ccccc3)[C@@H](c3ccccc3)N2[C@@H](c2ccc(OCCOC(=O)[C@@H]3C[C@@H]4C(=O)N[C@@H](CCCCN(C)C)C(=O)N4[C@@H]3c3ccc(O)cc3)cc2)[C@]12C(=O)Nc1ccccc12 | -0.0988 | 0.887 | 0.52 | -0.305 | -0.0297 | -2.38 | 0.0411 (inactive) | -0.473 | -0.92 | 0.23 (inactive) | -2.65 | -1.48 (inactive) | 0.0862 (inactive) | -1.52 (inactive) | 1.07 (inactive) | 0.0694 (inactive) | -1.05 (inactive) | -0.628 (inactive) | 0.313 | -0.0172
